ROC1-CUL1 inh – inhibitors of human ROC1-CUL1 ubiquitin ligase activity. E3 ubiquitin-protein ligase RBX1 (Homo sapiens) + Cullin-1 (Homo sapiens), P62877+Q13616. in vitro K48 di-Ub FRET, acceptor:donor ratio, 45 min. inhibition, % at 10 µM. 0.6% of 140,000 active. AID 1347404, 2020; in the data active = inhibition above about 25%
Target sequence (P62877 whole entry, looked up): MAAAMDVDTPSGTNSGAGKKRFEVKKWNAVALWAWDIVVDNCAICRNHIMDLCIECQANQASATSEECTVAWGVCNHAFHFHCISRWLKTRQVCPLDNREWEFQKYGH
Target sequence (Q13616 whole entry, looked up): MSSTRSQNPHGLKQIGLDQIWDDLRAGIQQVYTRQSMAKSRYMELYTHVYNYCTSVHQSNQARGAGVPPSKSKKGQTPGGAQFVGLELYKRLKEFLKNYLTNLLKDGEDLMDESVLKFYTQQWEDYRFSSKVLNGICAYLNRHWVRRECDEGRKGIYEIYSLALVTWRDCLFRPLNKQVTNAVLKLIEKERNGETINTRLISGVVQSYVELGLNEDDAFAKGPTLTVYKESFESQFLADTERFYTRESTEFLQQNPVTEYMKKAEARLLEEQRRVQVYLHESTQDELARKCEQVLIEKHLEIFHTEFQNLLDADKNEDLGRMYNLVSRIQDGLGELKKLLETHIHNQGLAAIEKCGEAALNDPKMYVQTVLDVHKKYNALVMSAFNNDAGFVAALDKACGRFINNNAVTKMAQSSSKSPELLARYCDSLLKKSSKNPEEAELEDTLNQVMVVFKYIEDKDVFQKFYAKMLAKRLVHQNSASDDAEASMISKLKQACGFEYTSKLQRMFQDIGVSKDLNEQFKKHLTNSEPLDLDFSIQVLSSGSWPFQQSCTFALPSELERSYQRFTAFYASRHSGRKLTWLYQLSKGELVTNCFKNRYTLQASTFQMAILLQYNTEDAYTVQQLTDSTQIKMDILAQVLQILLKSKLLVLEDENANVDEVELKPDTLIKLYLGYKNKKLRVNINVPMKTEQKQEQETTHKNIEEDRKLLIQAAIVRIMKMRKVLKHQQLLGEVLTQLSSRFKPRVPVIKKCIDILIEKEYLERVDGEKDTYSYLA
A number is an active result; i = inactive. Many of the other results were omitted from the sample, so hits are more common in it than they were.

SMILES	ROC1-CUL1 inh
O=C1c2cccc3cccc(c23)C(=O)C1S(=O)c1ccc(Cl)cc1 (stereo not given)	i
CC1=NC(=O)C(C(=O)/C=C/c2ccccc2)=C(C)C1	i
CCOC(=O)C1C(=N)Oc2ccc3ccc(O)cc3c2C1c1ccc(Cl)cc1 (stereo not given)	i
O=C1NN(c2ccc(Cl)c(Cl)c2)C(=O)/C1=C/c1cc2c(cc1[N+](=O)[O-])OCO2	64
CCc1ccc(N=C2NC(=O)/C(=C/c3cc(C)n(-c4ccncc4)c3C)S2)cc1	i
CN(CC1CCCN(CCc2ccccc2F)C1)C(=O)CN1C(=O)CSC1=O (stereo not given)	i
Cc1ccc(C(=O)O)cc1-c1ccc(/C=C2\SC(=O)N(Cc3ccccc3)C2=O)o1	i
Nc1ccc(/C=C/c2ccc(Nc3nc(Nc4ccccc4)nc(N4CCOCC4)n3)cc2S(=O)(=O)O)c(S(=O)(=O)O)c1	37
COc1cccc(Cn2nnc3c2C(=O)c2ccccc2C3=O)c1	i
Nc1c(Cl)cc2nn(-c3ccccc3)nc2c1Br	31.2
CCOC(=O)c1cc(NC(=O)c2ccc(C(=O)OC)cc2)cc(NC(=O)c2ccc(C(=O)OC)cc2)c1	i
Cc1c(C(=O)O)cccc1-c1ccc(/C=C2/SC(=O)N(Cc3cc4c(cc3Cl)OCO4)C2=O)o1	i
CC1=NN(c2ccccc2)C(=O)/C1=C/c1cc(C)n(-c2cccc(C(F)(F)F)c2)c1C	i
Cc1cc(F)ccc1S(=O)(=O)Nc1cccc(C(=O)O)c1	i
O=c1c(Cl)nc(Cl)cn1-c1ccc(Cl)c(Cl)c1	32.4
NC(=O)N=Nc1c(O)[nH]c2ccc(Br)cc12	i
CC(C)CCSc1nc(N)c2c3c(sc2n1)CC(C)CC3 (stereo not given)	i
CCOC(=O)C(NC(=O)c1ccccc1F)(Nc1ccc(F)c(F)c1F)C(F)(F)F (stereo not given)	i
Cc1ccc(SCc2[nH]nc3c2C(c2ccoc2)C(C#N)C(=N)O3)cc1 (stereo not given)	i
O=C(NC(=S)Nc1ccc(NC(=O)c2ccco2)cc1)c1ccc(-c2ccccc2)cc1	i
O=C(CSc1nc(-c2ccccc2)c(-c2ccccc2)[nH]1)c1ccc(O)c(O)c1O	101.4
O=C(Nc1ccnn1C1CCN(C(=O)C2CC23CCCCC3)CC1)C1CC1 (stereo not given)	i
Cc1nc(N2CCCC(C(=O)N3CCOc4ccccc4C3)C2)nc2cc(S(C)(=O)=O)ccc12 (stereo not given)	i
CCC(C)NC(=O)c1c2c(nc3ccccc13)C(=O)N(C1CCCCC1)C2 (stereo not given)	i
COc1cccc(C=C2C(=O)N(C)C(=O)N(C)C2=O)c1	i
SMILES	ROC1-CUL1 inh
CCOC(=O)c1ccc(NC(=O)CN2C(=O)S/C(=C/C(C)=C/c3ccccc3)C2=O)cc1	i
COc1cccc(/C=C2\C(=O)N(c3ccccc3)N=C2C)c1OC	i
O=S(=O)(O)c1cccc2cc(O)ccc12	i
CCOc1ccccc1CNc1ccc(N2CCOCC2)cc1	i
CCOc1cc(/C=C2/C(=O)N(c3cccc(C(F)(F)F)c3)N=C2C)ccc1OCc1ccccc1	i
CC1CN(Cc2cnn(-c3ccccc3)c2)Cc2ccccc2O1 (stereo not given)	i
C=CCCC(=O)NC1CCCc2nc(N3CCC(CO)CC3)ncc21 (stereo not given)	i
Cc1c(NS(C)(=O)=O)cccc1C(=O)Nc1ccccc1C(C)C	i
COC(=O)c1c(S(=O)(=O)Nc2ccc3c(c2)CCC3)sc2c1CCN(C(=O)CC(C)C)C2	i
CCCCNC(=O)N1CCN(Cc2ccccc2)CC1	i
COc1ccc(/C=C2\N=C(c3ccccc3)OC2=O)cc1[N+](=O)[O-]	i
Oc1ccc(-c2cnc3ccccc3n2)cc1O	83.8
Cc1ccc2nc(N3C(=O)C(=O)C(C(=O)c4cc5ccccc5o4)C3c3ccccc3)sc2c1 (stereo not given)	i
CCN(CC)C(=O)c1sc(NC(=O)c2cc(-c3ccccc3C)nc3ccccc23)c(C(N)=O)c1C	i
Cc1ccc(NC(=NCCc2ccccc2)C(=NCCc2ccccc2)Nc2ccc(C)cc2)cc1	i
Cc1ccc(-c2[nH]nc3c2C(c2ccccc2Cl)C(C#N)C(=N)O3)cc1 (stereo not given)	i
NCc1ccccc1Sc1ccc(Cl)cc1	31
Oc1ccc(NCc2ccccc2OCc2ccccc2Cl)cc1	i
O=C1NC(=Nc2ccc(C(=O)O)cc2)S/C1=C/c1ccccc1OCc1ccccc1	94.5
O=C(CCSc1nc(-c2ccc(Br)cc2)cs1)N1CCCC1	i
O=C(O)COc1ccc(/C=C2/SC(=O)N(Cc3ccc(F)cc3)C2=O)cc1Br	i
CCOC(=O)c1n[nH]c(C(=O)OCC)n1	i
C=CCn1c(SCc2ccc3c(c2)OCO3)nc2scc(-c3ccc(OC)cc3)c2c1=O	i
COc1ccc(CNS(=O)(=O)c2ccc(OC)c(Cl)c2Cl)cc1	i
CCc1ccc(/C=C2\C(=O)NN(c3ccc(C)cc3)C2=O)cc1	45
CCCCCCCCCCCC[n+]1ccc(/C=C/c2ccc(N(C)C)cc2)cc1	61.8
CC(C)c1ccc(/C=C2\SC(=O)N(Cc3ccc(F)cc3)C2=O)cc1	i
O=C(c1ccccc1)c1coc2cc(Br)c(O)c(Br)c12	i
COC(=O)c1ccc(-n2c(C)ccc2C)cc1	i
CCOC(=O)C1=C(C)N=c2s/c(=C/c3ccc(I)cc3)c(=O)n2C1c1ccc2c(c1)OCO2 (stereo not given)	i

Screening results from PubChem.
